Screening data (PubChem)
A-T KAP1 phos – candidate therapy for ataxia-telangiectasia; hit rate 0.19% among 320,000; F2112 A-T fibroblasts, KAP-1 phosphorylation AlphaLISA; neocarzinostatin DNA damage 30 min before lysis; Potency, µM (titrated, usually from 57.5 µM), without a hit: at the top dose activation, most hits filed as activators; note: potency is the fitted concentration of half-maximal effect; % of control where 0% means no effect; nearly all actives have a fitted effect of over 45% in size
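ATM-like activity read as KAP-1 phosphorylation via AlphaLISA donor/acceptor antibody pairs after lysis and 6 hr at 25C. Cells were ATM-null patient fibroblasts (F2112, hTERT), dosed 60 min, then exposed to the DSB inducer NCS for 30 min.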
CCT chaperon mod – modulators of cytosolic chaperonin (CCT/TRiC) activity; purified chaperonin ATPase assay, HTRF ADP detection, 30 min; activity change, % (test concentration not listed), hits read low; AID 651819; hit rate 0.3% among 360,000; in the data active = activity change below about -30%; note: % is set by controls: 0 for no effect and ±100 for the full control effect
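TRiC at 40 or 20 nM final (batch-dependent) in 30 mM Tris pH 7.4, 100 mM KCl, 5 mM MgCl2, 1 mM DTT, with compound at single 76 uM and 10 uM ATP, 30 min at 37 deg C. ADP detected by HTRF Transcreener, 665/615 ratio.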
Nrf2 inh – inhibitors of Nrf2 signaling | A549 ARE-Fluc reporter, luciferase luminescence, 18-24 h | Potency, µM (titrated, usually from 46 µM), for the others: top-dose activity change, negative = inhibition, hits mostly inhibitors | hit rate 2.1% among 360,000; note: potency is the fitted concentration of half-maximal effect; % is set by controls: 0 for no effect and ±100 for the full control effect; nearly all actives have a fitted effect of over 60% in size
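In this cell-based qHTS, ARE-driven firefly luciferase in A549 cells reports Nrf2 activity; the luminescent signal after BugLite lysis is the measured value, with a prior CellTiter-Fluor read for cell health.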
A549 tox – A549 cytotoxicity, counter-screen for Nrf2 inhibitors; A549 ARE-Fluc cells, CellTiter-Fluor viability, 18-24 h; Potency, µM (doses to about 46 µM), for inactives: at the highest dose activity change, negative = cytotoxicity, actives largely listed as inhibitors; hit rate 0.16% among 390,000; note: potency is the fitted concentration of half-maximal effect; % is set by controls: 0 for no effect and ±100 for the full control effect
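A549 ARE-Fluc cells in 5% FBS OPTI-MEM, 5000 cells/well, rested 2 h then exposed to compounds in concentration-response for 18-24 h at 37 °C. Viability by CellTiter-Fluor fluorescence (Ex 405/Em 525) after 30 min; luciferase luminescence (BugLite, 15 min, RT) read afterwards.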
TCR act – activators of T cell receptors. primary human leukocytes, anti-CD3, IL-2 HTRF, 48 h. Potency, µM (highest dose often 9.22 µM), without a hit: at the top dose activation of IL-2 secretion, actives largely listed as activators. 330,000 tested, under 10 active. AID 504894; note: % of control where 0% means no effect
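1) Mix primary human leukocytes, a-CD3 beads and compound. 2) Incubate 48 hr. 3) Add HTRF IL-2 reagents (a-IL-2-K, a-IL-2-d2).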
Nrf2 ARE act – Nrf2 pathway activation; AREc32 ARE-luciferase reporter (MCF7-derived line), luminescence, 24 h; Potency, µM (titrated, usually from 46.1 µM), inactives show at the highest dose activation, actives largely listed as activators; hit rate 0.31% among 410,000; AID 624171; note: potency is the fitted concentration of half-maximal effect; % of control where 0% means no effect; nearly all actives have a fitted effect of over 65% in size
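ARE-driven firefly luciferase activity in AREc32 cells measured after a 24 hr compound exposure at 37 deg C, using Steady-Glo reagent and a 30 min room-temperature hold.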
Active calls of the source: *; ? = inconclusive; · = no result shown; [ ] = dose if it differs, or a comment. Hits are enriched below; roughly 2.6% of the tested compounds scored in any of these assays. Unless noted, calls come from the whole dose curve; as a rule, active = well fitted curve in the direction sought with a large enough effect; inconclusive = small, poorly fitted or top-dose-only effect, or another doubt; inactive = no such curve, though single readings can be large; an effect the other way counts as inactive or inconclusive.

SMILES	A-T KAP1 phos	CCT chaperon mod	Nrf2 inh	A549 tox	TCR act	Nrf2 ARE act
O=[N+]([O-])c1ccc(Sc2cccc[n+]2[O-])c2nonc12	-11%	-1	?	18µM*	9%	-3%
O=c1[nH]c(CCl)nc2cc(-c3ccc(F)cc3)sc12	-3%	-40*	-16%	-3%	3%	21%
Cc1ccc(SC(C)C(=O)Nc2cccnc2)cc1 (stereo not given)	14%	0	12%	-3%	-2%	0%
CC1CC2CCCC(O)=C2C(=O)O1 (stereo not given)	·	0	-13%	-3%	7%	-1%
COC(=O)c1sc(N2C(=O)C(O)=C(C(=O)c3ccc(C)o3)C2c2cccs2)nc1C (stereo not given)	-9%	-5	21µM*	?	6%	28%
CC(C)Cn1nc(NS(=O)(=O)c2ccccc2)c2cc3ccccc3nc21	3%	0	5%	-2%	1%	0%
CC(C)(C)OC(=O)Cc1nnc(-c2cc3ccccc3[nH]2)o1	·	·	?	0%	·	·
CC(C)=CCC/C(C)=C/CNC(=O)C[C@H]1C[C@H](C(=O)N(C(C)C)C(C)C)[C@@]2(C)c3[nH]c4cc(CCC(=O)N(C)C)ccc4c3CCN2C1=O	7%	0	21µM*	-24%	0%[46.1 µM]	-1%
Cc1ccc(C)c(-n2[nH]c3c4c(ccc3c2=O)C(=O)c2ccccc2C4=O)c1	1%	-6	23µM*	?	2%[46.1 µM]	0%
COC(=O)c1c[nH]c2c1-c1cc(C(=O)OCc3ccccc3)n(S(=O)(=O)c3ccc(C)cc3)c1C(=O)C2=O	·	0	4.1µM*	4.1µM*	2%	-2%
Cc1cc(OC(C)C(=O)N(Cc2ccco2)Cc2ccccc2F)cc(C)c1Cl (stereo not given)	·	·	?	7%	·	0%
CCN(CC)c1ccc(NC2=C(Cl)C(=O)c3ccccc3C2=O)cc1	?	-1	?	21µM*	-1%[46.1 µM]	?
CN(Cc1ccccc1)C(=O)C1CCC(CNS(=O)(=O)c2cccc3cccnc23)CC1 (stereo not given)	-1%	-4	16µM*	1%	9%	5%
COc1cc(OC)cc(C(=O)Nc2cc(-c3nc4cccnc4s3)ccc2C)c1	·	·	2%	-14%	·	-1%
Nc1ccc(S(=O)(=O)N2CCOCC2)cc1	·	·	32%	15%	·	·
CC12CCC(C(=O)N3CCN(C(c4ccccc4)c4ccccc4)CC3)(OC1=O)C2(C)C (stereo not given)	2%	-2	23µM*	-19%	6%	-1%
Cc1noc(/C=C/N(C)C)c1S(=O)(=O)N(C)CC(=O)N1CCc2ccccc21	7%	0	·	-3%	-2%	0%
Cc1cc2c(s1)c1cnn(Cc3cccc4cccnc34)c(=O)c1n2C	·	·	-9%	-10%	·	·
COc1cc(/C=C(/C#N)c2ccccc2)ccc1Oc1ccc([N+](=O)[O-])cn1	8%	-3	15µM*	?	0%	2%
Cc1ccc(C(=O)Nc2ccc(N3CCN(C(=O)c4ccco4)CC3)cc2)cc1	0%	0	-7%	0%	-2%	0%
COc1ccc(S(=O)(=O)NCCCO)cc1-c1nnc2c3ccccc3c(C)nn12	·	·	5%	7%	·	-1%
O=C(NCCNc1ccc(Cl)cc1[N+](=O)[O-])c1ccccc1F	14%	-3	1%	-10%	0%	10%
CCOc1ccc(-c2[nH]ncc2Oc2ccccc2OCC)c(O)c1	10%	-73*	-8%	-6%	-5%	4%
O=C(Nc1ccccc1)C1=C[C@@H](c2ccc(Br)cc2)C[C@@H](OCc2ccc(CO)cc2)O1	-2%	0	18µM*	-11%	3%	7%
CCN(CC)S(=O)(=O)c1ccc2oc(SCC(=O)NC3CC3)nc2c1	11%	-3	17%	2%	-2%	4%
SMILES	A-T KAP1 phos	CCT chaperon mod	Nrf2 inh	A549 tox	TCR act	Nrf2 ARE act
CCCCNc1c(-c2ccc(OC)c(Sc3ccc(OC)cc3)c2)nc2cnccn12	?	0	?	-5%	4%	0%
O=C(Nc1ccc([N+](=O)[O-])cc1)c1ccc(Cn2cc([N+](=O)[O-])cn2)cc1	-1%	1	18µM*	-14%	-2%	0%
Cc1oc(-c2ccccc2)cc1C(=O)Nc1cccc(/C=C/C(=O)O)c1	15%	-4	23µM*	-25%	3%	2%
Cc1ccccc1N1CCN(C(=O)c2ccccc2NC(=O)c2ccccc2C(=O)O)CC1	3%	-66*	-13%	2%	-1%	0%
Oc1ccccc1N=Cc1sc2ccccc2c1Cl	-3%	0	9%	0%	0%[46.1 µM]	11µM*
Cc1cc(C)n(-c2ccc(C(=O)N3CCN(S(=O)(=O)c4ccc(C(C)C)cc4)CC3)cc2)n1	-3%	-1	23µM*	-17%	-1%	0%
COc1ccccc1N(C)S(=O)(=O)c1ccc(C(=O)NCC(C)C)cc1	3%	2	?	-6%	5%	0%
CCOC(=O)c1c(-c2ccc(F)cc2)csc1/N=C/N(C)C	1%	-3	16µM*	?	1%	3%
CCCCc1nc2cc(C(=O)N3CCCCC3C(=O)OC)ccc2o1 (stereo not given)	1%	-2	?	3%	-4%	4%
Cc1noc(C)c1C(=O)Nc1ccccc1C(=O)NCCc1ccccc1	8%	-1	-16%	-6%	-3%	2%
Cc1ccnc(OC(C(=O)O)C(OCc2ccccc2)(c2ccccc2)c2ccc(C(F)(F)F)cc2)n1 (stereo not given)	0%	1	10µM*	-18%	-3%	0%
CCN1C(=O)N[C@@H](c2cccc(F)c2)C(C(=O)OC)=C1C	·	-40*	-5%	2%	-2%	-1%
O=C(CN1C(=O)c2ccccc2S1(=O)=O)c1ccc(OC(F)F)cc1	-1%	-4	?	0%	-6%	-2%
Cc1nn(Cc2ccccc2)c(Cl)c1/C=N/NC(=O)c1cccnc1	2%	-2	?	?	3%[46.1 µM]	8%
Nc1ccc(OC(=O)Nc2ccc(O)cc2)cc1	15%	-4	21µM*	-6%	2%	10%
CC(=O)NC(c1ccc(Cl)cc1)c1ccc2cccnc2c1O (stereo not given)	·	-4	?	1%	·	-1%
CCC(=O)Nc1nc2ccccc2n1Cc1ccccc1Cl	-6%	1	?	?	10%	-1%
[O-]/C(=C(\C(=S)Nc1ccc(SC(F)F)cc1)[n+]1ccccc1)c1cc(Cl)ccc1Cl	-4%	-4	21µM*	?	4%	0%
COc1ccccc1-c1nnc(SCC#CCOC(=O)c2ccc(F)cc2)o1	·	·	5%	-1%	·	·
